According to PubChem BioAssay AID1347426 (Functional Genomics Laboratory (NCATS/FGL), 2020):
About 1,400 (4.5%) of roughly 31,000 sequences were called active. Only a selection was taken, and actives are over-represented in it overall. A number with no mark means an inactive call.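 How the source made its calls: active means median seed-adjusted z-score above 1 or below -1; inactive means the rest.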

Assay: Novel Modifiers of Survival Motor Neuron (SMN) Protein: Gene Identification via Genome-wide siRNA Screen;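 further: luminescence tracks full-length SMN protein made from the SMN2 reporter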
Settings: HEK293T SMN2-luciferase reporter, siRNA knockdown, 72 h; actives lie on both sides
Method in brief: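 HEK293T cells stably carrying an SMN2 promoter/splicing cassette–luciferase reporter were reverse-transfected with 1 pmol siRNA per well (druggable-genome library, 3 siRNAs per gene) and grown 72 h at 37 °C. Luminescence, normalized to negative-control siRNA and log10-transformed, was scored as MAD.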

Sequence | median seed-adjusted z-score
CCGGGUUAAUUACCACCUUTT against MTHFR | 0
GGGUUUAACUGGGAACUCUTT against GALNT8 | -0.283
GGCUUUAAGAUCACGCAGATT against SNRPA | -2.09 (active)
GAAAGAUGGUGUUGACUUUTT against ALDOB | -1.34 (active)
GAAACCAAGUCAUAUGAAATT against CRTAP | 0.581
GGAGAGGGUUGACAAAGUATT against PCYT1A | 0.0429
GAGUGAAGAUGAGUUGACATT against XRCC6 | 0
GCACCGAGCUUUACAGUGUTT against LARP1 | 0.251
CCAACUCGGCAAAACCGUUTT against NDUFS3 | -0.54
ACAAAGCUGCUGUGCUAUATT against BET1 | 0.394
GGAUUAUUUCUGGUUCCUATT against ATP8A2 | 0
GAAUCAACAAGAUUGGGAATT against CBS | -0.0696
GAUCCUAUCUUACUAACCATT against IL7R | 0
CAAUUACGAAUAGAAUUGATT against WEE1 | -4.05 (active)
CCACGUGUCUAACACCAAUTT against KRT79 | 0.338
UCUACGCAGUGGUCACCAATT against BLK | -0.274
CCUGAAACCUCAGAACUUATT against PFTK2 | -1.16 (active)
GGAUAAUGAUCGCGAGGAATT against ALS2 | 0
CAGUGGAUAUAUCCAGUCATT against RAB20 | -0.334
CGCCCAACCUUACUACCUUTT against TXNDC14 | -2.39 (active)
UCACGGCUCUGUUGAAUGUTT against DUSP4 | -0.176
GGUCCGUGACGAGAAGUUATT against RAB4A | 0.0022

Sequence | median seed-adjusted z-score
GAGUCUGCGUUAUCGACAATT against TPR | -1.03 (active)
GGACGAGAAAAACUGCUCATT against CORIN | -0.0274
GGAACAUUCCUGUGCAACATT against MTMR3 | 0.281
GUAAGGCAAAGACUCCCUATT against ZNF673 | 0.419
GGCUGUACAUAGUCCUUUUTT against SNRPB | -3.17 (active)
CCAUCAUCCGGGAUGAGGATT against NPEPL1 | 1.12 (active)
CGAUAUCUGACGCAGCUAATT against RPS6KA2 | 0.139
GGAUCAUCAUGGAAUUGUATT against PTK2B | 1.71 (active)
GAGACAGCCUGAUGGAGAATT against STC1 | -1.36 (active)
CUUCAAGAAUAAGUACGAATT against KRT7 | 0
GGAAGUACGUUCCAUACAATT against GALNT17 | 0.392
AGACAGUGUGGGUCCUGGATT against CD300E | 0.337
CGAAGGCCUUGUGAACAGATT against FOSL1 | -0.431
CAGUGUUCCUAUUAGAUGATT against LONP2 | 1.52 (active)
GCCUCAGAAUUUAAUCAAATT against ALB | -0.153
CAAUGACUAUGAAUAAGUATT against SLC9A2 | -1.02 (active)
UGACAGUGACGGAUGCUAATT against OPLAH | -0.233
GCACCUUUGUGACCUAUGATT against KIF9 | 0
GGAUAGGAGUCAUCAGCCUTT against SSTR3 | 0
GGUCGAGUUCUACUACAAATT against IPO11 | -0.245
GGCGAAGUGUCCGACAGAATT against ZNF747 | 0.379
GAUUCUUCCCGGCAUCAUATT against GUCY1A3 | 0.187

Sequence | median seed-adjusted z-score
CACAACAUCUUGUAAGACUTT against GNG13 | -0.516
GAACAAUGAGUAUAUCCUATT against PPP2R5B | 0.237
CCGGAGAUGGAUGAAUCUATT against ICAM5 | -1 (active)
GAAAUGCGAGCUGAACAUATT against CMAS | -0.491
UCACUGAUGUACUACCUAUTT against RPUSD4 | -0.0264
GAAAGUUCAAGUACAGUGATT against CYP2E1 | 0.81
CUUGGAUACAGAUACGUUUTT against TLK1 | -0.0133
GAGUGGGAAUGGUCAGGCUTT against ADORA2B | -0.471
GGAUCAGCCGAGGAUGAAATT against PPP1R15A | 0.539
GCAAUGUGGUCAAGACGGATT against INHBE | 0.172
GGGCGAUGUCCAUCCACAATT against PIF1 | -0.0455
GUCUUGUAGAAAUCUCAGATT against RFC3 | 0.733
CCAUGCCCUAUGUUAAGAATT against RRM2B | -0.128
CCGCGAAUCCAUGACAAUATT against UGCG | 0.492
CAAAGGUUAUUCUGCAUAUTT against CTSO | 0.322
CAUGAACAGUUUAUCGUAATT against FMR1 | 0.504
CGAGUGUCUUCACUACAAATT against IL3RA | -0.951
GAGCUGGGAUGAUAAAGAUTT against AGPAT2 | 0.38
AGAGUGUGCCGGUUACCCATT against CD8B | 0.174
GCCUAGGAGCGAGGACUUATT against DNAJC30 | 0.329
GCUUAUAGCUGCUACAAUUTT against MTMR1 | -0.0204
CAUCAUUUCAGACAAGUUUTT against DDO | -0.202

Sequence | median seed-adjusted z-score
CCUCCCAUCUUAUUAUCCATT against ZNF572 | 0.237
GCUACGAGUUUACUAUCUUTT against TNIK | 0.154
GCAUCGUGAUCGUUCCAAUTT against CHD1L | 0.63
GGAAUUAUUACAAGGUAAATT against EIF3E | 0.549
CGCAGUAUGUGGACUAUGATT against NID2 | 0.283
GUGACUAUGAGCUCAAAUATT against RAVER1 | -0.0873
CCAGCACGUUGGAAGACCATT against ZNF808 | 0.138
GCUACGAUCACAUUACGAATT against JARID1D | 0.293
CGAGGACGAUGACUGCUUATT against LRP8 | -0.547
UGGGAAUGGUAGAAACAAATT against PPIL1 | 0.166
GCACAGAUAUCCUCGUGUATT against ARL11 | 1 (active)
CUCCUGCCUUGAGCCCUUATT against GFRA4 | -1.59 (active)
CCGUCAUUGUCAACCGGAATT against SLC4A5 | 1.3 (active)
CAGUGGAUGUUAUUCCUCATT against RNF128 | -0.377
GGCUGCACAUAUACCUUAATT against RRN3 | 0.0382
CCAUCGUUCUGGGAAUUCUTT against CD6 | -0.33
GGAGAGACCAGUAAACCGATT against NSFL1C | -0.0899
GGAGCAUAAAGUAGACCGATT against ABCA10 | -0.104
CUUUCCGUGUGAAAUCAAATT against ZNF761 | 0.291
GCUGUAACCUCUUCAUCUATT against BRUNOL6 | -0.542
GGACUGCUUCAUAUACUGATT against GLT8D1 | 1.22 (active)
CCGAAUGAAUGGUGAUAAATT against TUSC3 | 0.138

Sequence | median seed-adjusted z-score
GCACUGUCUUUGUAUCUGATT against SFXN2 | 0.365
GAUCUGCAUCAAUACUGAATT against FBLN5 | -0.0832
CAGAUAUGAUUGGUGUAAATT against CABP1 | -0.192
GGGCCUUUCUUGGACUGAUTT against PHF7 | 0.425
AGAAGACUCUGGUAAUGUATT against WHSC1 | 1.17 (active)
AAACAAUCCGAAAAUAUGATT against KLK13 | 0.452
CUCUCUCUCGGAAUCUGAATT against POLR2L | -1.19 (active)
GAAAUAAGGUUUUUGCAAATT against CCL25 | 0.0698
GCUUCUCAUGGGAUCAAAATT against PGCP | 0.145
GAAGCUACGUUGACUAUUUTT against HRC | 1.06 (active)
CACUGACUAUUAUCAUUCATT against WHSC1L1 | -0.283
GAUGCAAACUAGUCCUGAATT against MLC1 | -0.284
GAAAUCAGCCUAUGGUUUATT against NME2 | -0.0728
CCAUCUCUUUGGUAGUACUTT against TBC1D23 | 0.0932
CGAAGACACGUAGCCCUAATT against PUS3 | 0.584
AGUCAAGAACAAUACCCAATT against SNRPD2 | -0.849
CUAGAGUAUUUUGAUCUAATT against FAT2 | -0.286
CCGGAGAAGUUCAACAGCATT against DGKA | -1.36 (active)
CCACCAUCCUACAAGCCUUTT against CYP2S1 | -0.196
CCAUGUCAGUCCUAGGAAATT against ATRIP | 0.353
GGAGGGUUUUCACGAUGAATT against AP2B1 | -0.214
